Experimental data published in PubChem BioAssay (NCATS).
Several values for one entry are separate records, joined by “and”; a condition that tells them apart may be missing. Identical values can stand only once. Inconclusive results are not listed. A number with no mark means an inactive call. Activity calls are given as the source filed them. Calls follow the shape of the dose curve; as a rule, active = well fitted activation curve with a large enough effect; inconclusive = small, poorly fitted or top-dose-only effect; inactive = no such curve, though single readings can be large or run the other way.

molecular target: Cellular tumor antigen p53 (Homo sapiens) (UniProt P04637); assay: Primary qHTS for small molecule compounds that upregulate eGFP-tagged delta133p53alpha (in N-terminal) cells. (AID 2060322); settings: NCI-H358 eGFP-delta133p53alpha fluorescence, 24 h; activation: hits give high values; also: nearly all actives have a fitted effect of over 75% in size;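 as to activation: series mostly up to about 56 µM; 0% = DMSO vehicle and 100% = reference activator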
Method in brief: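 NCI-H358 cells pre-induced 24 h with 10 ng/ml doxycycline to express N-terminal eGFP-delta133p53alpha, then dosed 24 h at 37C without doxycycline; fixed, Hoechst-stained, GFP intensity by laser scanning cytometry, normalized to DMSO (0%) and 57.5 uM 5-azacytidine (100%).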
Potency is read from the fitted curve at half-maximal effect.

Sequence of Cellular tumor antigen p53 (Homo sapiens) (P04637 whole entry, looked up): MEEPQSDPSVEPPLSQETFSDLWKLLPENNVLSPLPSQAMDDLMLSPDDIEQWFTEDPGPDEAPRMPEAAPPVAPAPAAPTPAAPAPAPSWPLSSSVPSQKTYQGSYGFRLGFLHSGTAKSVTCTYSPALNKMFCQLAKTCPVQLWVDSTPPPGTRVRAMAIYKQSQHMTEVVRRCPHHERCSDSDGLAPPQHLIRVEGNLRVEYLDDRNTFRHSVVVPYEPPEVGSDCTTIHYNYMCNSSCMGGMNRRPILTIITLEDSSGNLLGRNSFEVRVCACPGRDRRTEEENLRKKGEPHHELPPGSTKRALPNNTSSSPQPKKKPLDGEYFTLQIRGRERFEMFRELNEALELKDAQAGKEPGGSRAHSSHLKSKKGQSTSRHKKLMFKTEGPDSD

SMILES	activation	Potency
C=CC(=O)N1CCCN(c2cc(NCCC(=O)O)nc(-c3ccccn3)n2)CC1	9.67%	
CC(=O)OCC(=O)[C@@]1(O)[C@H](C)C[C@H]2[C@@H]3C=C(C)C4=Cc5c(cnn5-c5ccccc5)C[C@]4(C)[C@@H]3[C@@H](O)C[C@@]21C	2.08%	
COc1cc(NC(=O)c2ccccn2)ccc1Cl	-5.25%	
OC[C@@]1(O)CO[C@@H](OC[C@H]2O[C@@H](Oc3ccccc3)[C@H](O)[C@@H](O)[C@@H]2O)[C@@H]1O	-3.82%	
CC(C)Nc1cc(-c2c[nH]c(C(=O)N[C@H](CO)c3cccc(Cl)c3)c2)c(Cl)cn1		4.26 µM (active)
Cc1nc2c(C#N)c[nH]n2c(=O)c1C(C)C	23.5%	
CCOc1ccc(Cc2nc(-c3c(C)nc4ccccn34)cs2)cc1	-8.33%	
CCC[C@H](N[C@@H](C)C(=O)N1[C@H](C(=O)O)C[C@@H]2CCCC[C@@H]21)C(=O)O	-7.64%	
C=C1CC23CC1CCC2C12OC(=O)C(C)(CCC1O)C2C3C(=O)O (stereo not drawn)	21.4%	
CCOc1ccc(Nc2nc(-c3c(C)nc4ccccn34)cs2)cc1	-3.9% and 0%	
CC(C)(Cc1ccccc1)NCC(O)c1ccc(O)c(NS(C)(=O)=O)c1 (stereo not drawn)	-0.955%	
S=C(c1ccc(-c2ccc(Cl)c(Cl)c2)o1)N1CCCCC1	-7.64%	
O=C(CCCCCCNC(=O)c1cnc(N(c2ccccc2)c2ccccc2)nc1)NO	7.34%	
